From PubChem BioAssay AID1159580 (chemical genetic matrix, 2015)
Where “and” joins values, the source holds several entries; their conditions need not be identical. Equal values may be shown once. Among all 5,500 compounds or so, about 2,000 (36%) were called active. About 18% were inconclusive and are not listed. No stated cut-off is given here; in the data, active means normalized growth mostly below about 0.91 (no sharp cut-off); inconclusive means no clear call, values can overlap the other calls; inactive means mostly above about 0.92. Some of the results follow.

Assay: chemical genetic growth profiling, strain panel (AID 1159580);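 further: tested at 20 µM; growth read once vehicle control cultures reached saturation at 30 °C; 1 = growth at the plate median or of vehicle wells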
Settings: S. cerevisiae deletion strains, growth OD

Measured: normalized growth

O=C1c2cccc(O)c2C(=O)c2c(O)cccc21
0.74 (active) and 0.875 (inactive): locus YHR030C, strain SLT2, stronger effect = lower value
inactive: locus YAL030W, strain snc1, stronger effect = lower value 0.935 | locus YBL061C, strain skt5, stronger effect = lower value 0.929 | locus YBR171W, strain sec66, stronger effect = lower value 0.939 | locus YCL011C, strain gbp2, stronger effect = lower value 0.928 | locus YCL061C, strain MRC1, stronger effect = lower value 0.928 | locus YCL069W, strain vba3, stronger effect = lower value 0.951 | locus YCR088W, strain abp1, stronger effect = lower value 0.97 | locus YDL040C, strain nat1, stronger effect = lower value 0.952 | locus YDR001C, strain nth1, stronger effect = lower value 0.977 | locus YDR297W, strain sur2, stronger effect = lower value 0.949 | locus YEL037C, strain rad23, stronger effect = lower value 0.936 | locus YEL061C, strain CIN8 (second series), stronger effect = lower value 0.957 | locus YER111C, strain swi4, stronger effect = lower value 0.956 | locus YGL173C, strain kem1, stronger effect = lower value 0.947 | locus YGL227W, strain vid30, stronger effect = lower value 0.994 | locus YHR079C, strain IRE1, stronger effect = lower value 0.899 | locus YHR094C, strain hxt1, stronger effect = lower value 0.95 | locus YIL073C, strain SPO22, stronger effect = lower value 0.764 | locus YJL092W, strain hpr5, stronger effect = lower value 0.946 | locus YJL129C, strain trk1, stronger effect = lower value 1.02 | locus YJL134W, strain LCB3, stronger effect = lower value 0.951 | locus YJL154C, strain vps35, stronger effect = lower value 0.955
active: locus YAL013W, strain DEP1, stronger effect = lower value 0.799 | locus YAL021C, strain ccr4, stronger effect = lower value 0.837 | locus YAL026C, strain drs2, stronger effect = lower value 0.823 | locus YBR009C, strain hhf1, stronger effect = lower value 0.821 | locus YBR021W, strain FUR4, stronger effect = lower value 1.18 [resistant] | locus YBR023C, strain chs3, stronger effect = lower value 0.909 | locus YBR229C, strain ROT2, stronger effect = lower value 0.898 | locus YBR231C, strain swc5, stronger effect = lower value 0.733 | locus YBR279W, strain paf1, stronger effect = lower value 0.905 | locus YCL016C, strain dcc1, stronger effect = lower value 0.77 | locus YCL029C, strain bik1, stronger effect = lower value 0.808 | locus YDL005C, strain med2, stronger effect = lower value 0.167 | locus YDL035C, strain GPR1, stronger effect = lower value 0.703 | locus YDL074C, strain BRE1, stronger effect = lower value 0.658 | locus YDL101C, strain DUN1, stronger effect = lower value 0.616 | locus YDL185W, strain tfp1, stronger effect = lower value 0.789 | locus YDL192W, strain arf1, stronger effect = lower value 0.628 | locus YDR069C, strain doa4, stronger effect = lower value 0.768 | locus YDR101C, strain arx1, stronger effect = lower value 0.745 | locus YDR137W, strain rgp1, stronger effect = lower value 0.268 | locus YDR150W, strain NUM1, stronger effect = lower value 0.861 | locus YDR159W, strain sac3, stronger effect = lower value 0.705 | locus YDR162C, strain NBP2, stronger effect = lower value 0.344 | locus YDR195W, strain ref2 1.22 [resistant] | locus YDR318W, strain mcm21, stronger effect = lower value 0.772 | locus YDR334W, strain swr1, stronger effect = lower value 0.831 | locus YDR335W, strain msn5, stronger effect = lower value 0.85 | locus YDR388W, stronger effect = lower value 0.728 | locus YDR392W, strain spt3, stronger effect = lower value 0.64 | locus YDR502C, strain sam2, stronger effect = lower value 0.673 | locus YEL003W, strain gim4, stronger effect = lower value 0.834 | locus YEL061C, strain CIN8, stronger effect = lower value 0.747 | locus YER015W, strain faa2, stronger effect = lower value 0.911 | locus YER016W, strain bim1, stronger effect = lower value 0.864 | locus YER110C, stronger effect = lower value 0.885 | locus YER155C, strain BEM2 (second series), stronger effect = lower value 0.806 | locus YER155C, strain BEM2, stronger effect = lower value 0.835 | locus YER167W, strain BCK2, stronger effect = lower value 0.77 | locus YFR010W, strain ubp6, stronger effect = lower value 0.862 | locus YGL078C, strain dbp3, stronger effect = lower value 0.874 | locus YGL086W, strain mad1, stronger effect = lower value 0.781 | locus YGL167C, strain pmr1, stronger effect = lower value 0.612 | locus YGL240W, strain doc1, stronger effect = lower value 0.886 | locus YGL248W, strain PDE1, stronger effect = lower value 0.685 | locus YGL253W, strain hxk2, stronger effect = lower value 0.79 | locus YGR078C, strain PAC10, stronger effect = lower value 0.669 | locus YGR135W, strain pre9, stronger effect = lower value 0.698 | locus YGR252W, strain gcn5, stronger effect = lower value 0.625 | locus YHR013C, strain ard1, stronger effect = lower value 0.701 | locus YHR027C, strain rpn1, stronger effect = lower value 0.81 | locus YHR079C, strain IRE1 (second series), stronger effect = lower value 0.915 | locus YHR129C, strain ARP1, stronger effect = lower value 0.777 | locus YHR142W, strain chs7, stronger effect = lower value 0.857 | locus YHR200W, strain rpn10, stronger effect = lower value 0.732 | locus YIL066C, strain RNR3, stronger effect = lower value 0.59 | locus YIL125W, strain kgd1, stronger effect = lower value 0.872 | locus YIR030C, strain dcg1, stronger effect = lower value 0.896 | locus YJL095W, strain BCK1 (second series), stronger effect = lower value 0.878 | locus YJL095W, strain BCK1, stronger effect = lower value 0.379 and 0.881 | locus YJL115W, strain asf1, stronger effect = lower value 0.819 | locus YJL164C, strain tpk1, stronger effect = lower value 0.833 | locus YJL166W, strain qcr8, stronger effect = lower value 0.812 | locus YJL168C, strain set2, stronger effect = lower value 0.927 | locus YJL187C, strain SWE1 (second series), stronger effect = lower value 0.611 | locus YJL187C, strain SWE1, stronger effect = lower value 0.914
